# Results taken from PubChem BioAssay (EPA / NIEHS).
# Results filed as inconclusive are left out. The source made the active and inactive calls. How the source made its calls, unless noted: active means hit-call score of the fitted dose curve at least 0.9, where 1 is the maximum; inconclusive means response in the unintended direction; inactive means score below 0.9.
# Assays:
# [1] = target: Retinoic acid receptor alpha (Homo sapiens) (UniProt P10276); assay: ATG_DR5_RAR_CIS: Attagene CIS-FACTORIAL HepG2 Assay for human Retinoic Acid Receptor Alpha (RARE), DR5 submotif (AID 2282934; active means hit-call score of the fitted dose curve at least 0.9, where 1 is the maximum; inactive means score below 0.9); conditions: HepG2 Attagene cis-factorial RARE DR5 reporter, mRNA; actives raise or lower the signal
# In short: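 Transient MRTU transfection of HepG2; 24 h compound treatment; TriZol RNA, oligo(dT) RT, PCR, FAM labelling, capillary electrophoresis. Bidirectional fit vs DMSO. Endogenous TF activity at DR5 RARE.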
# [2] = ATG_PPRE_CIS: Attagene CIS-FACTORIAL HepG2 Assay for human Peroxisome Proliferator-activated Response Element (PPRE) (AID 2282958; active means hit-call score of the fitted dose curve at least 0.9, where 1 is the maximum; inactive means score below 0.9); conditions: HepG2 PPRE cis-element reporter, Attagene transcription factor profiling; actives raise or lower the signal
# In short: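 Read-out: fluorescent reporter mRNA fragments resolved by capillary electrophoresis after RT-PCR. HepG2 cells carried transiently transfected PPRE-driven cis reporter constructs and were dosed for 24 h; gain or loss of signal fitted relative to DMSO.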
# [3] = target: Oxysterols receptor LXR-alpha (Homo sapiens) (UniProt Q13133); assay: ATG_LXRa_TRANS: Attagene TRANS-FACTORIAL HepG2 Assay for human Liver X Receptor alpha (LXRa) (AID 2282980); conditions: HepG2 Attagene TRANS reporter, LXRa transactivation
# In short: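 Transfect HepG2 with GAL4-UAS multiplex reporter constructs (TRANS format, chimeric receptor-GAL4); treat 24 h; extract RNA, reverse-transcribe, PCR-amplify, FAM-label, HpaI-digest; resolve fragments by capillary electrophoresis. Upward response vs DMSO.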
# [4] = ATG_M_06_TRANS: Attagene TRANS-FACTORIAL HepG2 Assay for M06 Transcription Factor (Internal Marker) (AID 2282983); conditions: HepG2 Attagene TRANS M06 internal marker reporter
# In short: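 Transfect HepG2 with MRTUs → dose compounds 24 h → isolate RNA, oligo(dT) RT → PCR with reporter primers → 6-FAM primer extension → HpaI digest → CE fragment analysis. Positive direction vs DMSO.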
# [5] = target: human Peroxisome Proliferator-activated Receptor alpha (PPARa), PPARA (gene 5465) (UniProt Q07869); assay: ATG_PPARa_TRANS: Attagene TRANS-FACTORIAL HepG2 Assay for human Peroxisome Proliferator-activated Receptor alpha (PPARa) (AID 2283001)
# In short: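 Read-out is fluorescence of reporter cDNA fragments resolved by capillary electrophoresis after RT-PCR. Human HepG2 liver cells carried transfected PPARa-Gal4 chimera and GAL4-UAS reporter units, treated 24 h; activity scored as increase over DMSO.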
# [6] = target: human Peroxisome Proliferator-activated Receptor delta (PPARd), PPARD (gene 5467) (UniProt Q03181); assay: ATG_PPARd_TRANS: Attagene TRANS-FACTORIAL HepG2 Assay for human Peroxisome Proliferator-activated Receptor delta (PPARd) (AID 2283002)
# In short: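 Transient HepG2 transfection (multiple GAL4-UAS RTUs, chimeric receptor-Gal4); 24 h dosing; total RNA → oligo(dT) RT → PCR → 6-FAM primer extension → HpaI cut → CE. Positive direction vs DMSO.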
# [7] = target: human Vitamin D Receptor (VDR), VDR (gene 7421) (UniProt P11473); assay: ATG_VDR_TRANS: Attagene TRANS-FACTORIAL HepG2 Assay for human Vitamin D Receptor (VDR) (AID 2283022)
# In short: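 Steps: transfect HepG2 with GAL4-UAS-driven reporter constructs; dose compounds 24 h; isolate RNA, reverse-transcribe, PCR-amplify with 6-FAM-labelled primer extension and HpaI digestion; quantify fragments by capillary electrophoresis relative to DMSO.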
# [8] = TOX21_p53_BLA_p3_viability: Viability Assessment in the Tox21 HCT-116 p53 Agonism Beta-lactamase Assay, Phase 3 (AID 2283593);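 further: cells exposed to compound for 16 h before reading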
# In short: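 Cellular ATP was quantified by CellTiter-Glo luminescence, read after 30 min at room temperature. Beforehand, HCT116 cells (4000/well) received compound 5 h post-seeding, 217-fold diluted from DMSO, then incubated 16 h at 37C.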
# [9] = target: Oxysterols receptor LXR-beta (Homo sapiens) (UniProt P55055); assay: ATG_LXRb_TRANS: Attagene TRANS-FACTORIAL HepG2 Assay for human Liver X Receptor beta (LXRb) (AID 2282981); conditions: HepG2 Attagene TRANS GAL4-LXRb reporter, mRNA
# In short: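 Transient transfection HepG2 (multiplexed RTUs, GAL4-UAS); NR-Gal4 chimera; 24 h exposure; RNA → RT-PCR → 6-FAM primer extension → HpaI → CE; increase vs DMSO.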
# [10] = ATG_PBREM_CIS: Attagene CIS-FACTORIAL HepG2 Assay for human Phenobarbital-responsive Enhancer Module (PBREM) (AID 2282955; active means hit-call score of the fitted dose curve at least 0.9, where 1 is the maximum; inactive means score below 0.9); conditions: HepG2 PBREM cis-reporter, Attagene multiplexed transcription; actives raise or lower the signal
# In short: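 Reporter mRNA read by RT-PCR, 6-FAM primer extension, HpaI digestion and capillary electrophoresis. Transfected HepG2 cells, 24 h compound exposure. Gain or loss of signal fitted bidirectionally relative to DMSO baseline.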
# [11] = target: Glucocorticoid receptor (Homo sapiens) (UniProt P04150); assay: ATG_GR_TRANS: Attagene TRANS-FACTORIAL HepG2 Assay for human Glucocorticoid Receptor (GR) (AID 2282978); conditions: HepG2 Attagene TRANS GR reporter, mRNA transcription;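 further: activators score as hits since higher reporter transcript over DMSO is fitted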
# In short: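 Transient MRTU transfection of HepG2 (GAL4-UAS reporters, exogenous NR-GAL4 chimeras), 24 h dosing. Readout: reporter transcript via RT-PCR + capillary electrophoresis fluorescence. Positive direction vs DMSO baseline.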
# [12] = ATG_GRE_CIS: Attagene CIS-FACTORIAL HepG2 Assay for human Glucocorticoid Response Elements (GRE) (AID 2282947; active means hit-call score of the fitted dose curve at least 0.9, where 1 is the maximum; inactive means score below 0.9); conditions: HepG2 GRE cis-reporter, Attagene multiplex mRNA; actives raise or lower the signal
# In short: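 Transient MRTU transfection of human HepG2 liver cells; cis-regulated reporters report endogenous factors. 24 h dosing → RNA isolation → RT-PCR → 6-FAM primer extension → HpaI cut → CE fragment analysis. Bidirectional fit, DMSO negative control.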
# [13] = ATG_VDRE_CIS: Attagene CIS-FACTORIAL HepG2 Assay for human Vitamin D Receptor Element (VDRE) (AID 2282968; active means hit-call score of the fitted dose curve at least 0.9, where 1 is the maximum; inactive means score below 0.9); conditions: HepG2 VDRE cis-reporter transcription, actives raise or lower the signal
# In short: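 Reporter mRNA induction, quantified by capillary electrophoresis of fluorescently labelled RT-PCR products, was read 24 h after dosing HepG2 cells carrying transiently transfected cis-regulated reporter units; gain or loss relative to DMSO.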
# [14] = target: Nuclear receptor subfamily 1 group I member 3 (Homo sapiens) (UniProt Q14994); assay: ATG_CAR_TRANS: Attagene TRANS-FACTORIAL HepG2 Assay for human Constitutive Androstane Receptor (CAR) (AID 2282969); conditions: HepG2 Attagene TRANS-FACTORIAL CAR reporter;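 further: activators raise reporter mRNA above DMSO so AC50 marks induction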
# In short: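 Readout is reporter mRNA induction, quantified by fluorescent primer extension and capillary electrophoresis after RT-PCR. Cells were HepG2 transiently carrying chimeric NR-Gal4 constructs with GAL4-UAS reporters, treated for 24 h; activity scored upward from DMSO.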
# [15] = ATG_M_19_TRANS: Attagene TRANS-FACTORIAL HepG2 Assay for M19 Transcription Factor (Internal Marker) (AID 2282974); conditions: HepG2 Attagene TRANS-FACTORIAL M19 internal marker reporter
# In short: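 24 h chemical exposure of transiently transfected HepG2 (MRTU library). RNA → oligo(dT) RT → PCR → 6-FAM labelling → HpaI cut → CE fluorescence. Positive-direction fit vs DMSO baseline; background internal-marker readout.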
# [16] = target: Estrogen-related receptor gamma (Homo sapiens) (UniProt P62508); assay: ATG_ERRg_TRANS: Attagene TRANS-FACTORIAL HepG2 Assay for human Estrogen-Related Receptor gamma (ERRg) (AID 2282977); conditions: HepG2 Attagene TRANS reporter, ERRg transactivation;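 further: hits increase reporter signal over DMSO so potencies reflect activators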
# In short: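 Transfect HepG2 with multiple GAL4-UAS reporter transcription units; dose chemicals 24 h; isolate RNA, reverse-transcribe with oligo(dT), PCR-amplify, label with 6-FAM, digest with HpaI; size fragments by capillary electrophoresis. DMSO serves as negative control.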
# [17] = CCTE_Harrill_HTTr_Viability_MCF7: CCTE's 6-hour Cell Viability Assessment for the High-Throughput Transcriptomics (HTTr) Platform, in MCF-7 cells cultured in DMEM + 10% fetal bovine serum, Harrill Lab (AID 2284010; active means hit-call score of the fitted dose curve at least 0.9, where 1 is the maximum; inactive means score below 0.9)
# In short: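 Cells were dosed with chemicals in an eight-point dilution series, imaged 6 hours later for propidium iodide uptake, and the endpoint was analyzed by bidirectional fitting against DMSO as negative control.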
# [18] = CCTE_Harrill_HTTr_Apoptosis_MCF7: CCTE's 6-hour Apoptosis Assessment for the High-Throughput Transcriptomics (HTTr) Platform, in MCF-7 cells cultured in DMEM + 10% fetal bovine serum, Harrill Lab (AID 2284011; active means hit-call score of the fitted dose curve at least 0.9, where 1 is the maximum; inactive means score below 0.9)
# In short: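 MCF-7 (DMEM + 10% FBS), 384-well; 8-pt dilution series, 6 h chemical exposure; caspase-3/7 activation via CellEvent Caspase 3/7 Green, HCI; bidirectional fit vs DMSO.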
# Oxysterols receptor LXR-alpha (Homo sapiens), sequence (Q13133 whole entry, looked up, the tested form may be a part): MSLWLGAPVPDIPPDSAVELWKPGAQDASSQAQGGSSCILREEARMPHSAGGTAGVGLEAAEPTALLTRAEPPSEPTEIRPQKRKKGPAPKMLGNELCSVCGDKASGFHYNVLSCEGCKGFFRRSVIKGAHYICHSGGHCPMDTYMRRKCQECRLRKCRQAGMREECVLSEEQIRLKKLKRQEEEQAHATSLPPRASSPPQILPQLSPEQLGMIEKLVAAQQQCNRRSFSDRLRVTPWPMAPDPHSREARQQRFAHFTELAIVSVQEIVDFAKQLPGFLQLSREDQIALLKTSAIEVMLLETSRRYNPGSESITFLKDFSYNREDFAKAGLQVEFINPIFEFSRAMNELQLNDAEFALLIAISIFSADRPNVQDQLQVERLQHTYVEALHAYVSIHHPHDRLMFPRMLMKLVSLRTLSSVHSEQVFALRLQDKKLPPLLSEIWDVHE
# Glucocorticoid receptor (Homo sapiens), sequence (P04150 whole entry, looked up, the tested form may be a part): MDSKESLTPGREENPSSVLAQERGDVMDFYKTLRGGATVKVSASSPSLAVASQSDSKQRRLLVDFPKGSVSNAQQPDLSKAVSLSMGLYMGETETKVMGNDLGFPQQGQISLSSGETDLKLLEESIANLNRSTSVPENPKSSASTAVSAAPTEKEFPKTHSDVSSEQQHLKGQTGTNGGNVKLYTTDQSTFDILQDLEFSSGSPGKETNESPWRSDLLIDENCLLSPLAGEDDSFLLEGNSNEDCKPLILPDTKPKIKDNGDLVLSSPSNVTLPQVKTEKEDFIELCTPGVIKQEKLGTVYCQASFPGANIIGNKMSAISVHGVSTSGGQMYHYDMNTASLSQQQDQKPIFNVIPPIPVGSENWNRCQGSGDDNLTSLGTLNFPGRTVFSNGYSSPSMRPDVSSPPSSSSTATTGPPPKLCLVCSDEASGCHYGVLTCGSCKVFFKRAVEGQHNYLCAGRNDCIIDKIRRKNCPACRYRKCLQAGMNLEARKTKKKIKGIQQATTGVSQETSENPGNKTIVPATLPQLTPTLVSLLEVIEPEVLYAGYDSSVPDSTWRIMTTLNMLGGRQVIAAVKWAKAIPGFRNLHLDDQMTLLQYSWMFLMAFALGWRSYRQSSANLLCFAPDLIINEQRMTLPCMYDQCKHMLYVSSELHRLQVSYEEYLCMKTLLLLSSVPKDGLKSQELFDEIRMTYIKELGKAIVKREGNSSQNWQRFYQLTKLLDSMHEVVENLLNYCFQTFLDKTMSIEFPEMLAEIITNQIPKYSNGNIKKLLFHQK
# Oxysterols receptor LXR-beta (Homo sapiens), sequence (P55055 whole entry, looked up, the tested form may be a part): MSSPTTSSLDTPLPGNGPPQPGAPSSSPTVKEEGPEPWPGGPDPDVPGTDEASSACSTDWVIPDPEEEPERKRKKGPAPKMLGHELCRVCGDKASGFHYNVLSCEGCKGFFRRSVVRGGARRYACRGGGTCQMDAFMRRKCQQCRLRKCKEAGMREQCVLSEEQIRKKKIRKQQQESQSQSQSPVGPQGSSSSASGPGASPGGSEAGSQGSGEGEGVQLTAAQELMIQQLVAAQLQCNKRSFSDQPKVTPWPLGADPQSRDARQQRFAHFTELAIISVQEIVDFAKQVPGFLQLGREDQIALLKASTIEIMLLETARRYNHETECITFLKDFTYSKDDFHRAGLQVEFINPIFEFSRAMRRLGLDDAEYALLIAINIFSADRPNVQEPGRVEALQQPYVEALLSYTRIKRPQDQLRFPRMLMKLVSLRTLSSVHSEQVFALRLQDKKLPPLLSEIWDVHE
# human Peroxisome Proliferator-activated Receptor alpha (PPARa), PPARA (gene 5465), sequence (Q07869 whole entry, looked up, the tested form may be a part): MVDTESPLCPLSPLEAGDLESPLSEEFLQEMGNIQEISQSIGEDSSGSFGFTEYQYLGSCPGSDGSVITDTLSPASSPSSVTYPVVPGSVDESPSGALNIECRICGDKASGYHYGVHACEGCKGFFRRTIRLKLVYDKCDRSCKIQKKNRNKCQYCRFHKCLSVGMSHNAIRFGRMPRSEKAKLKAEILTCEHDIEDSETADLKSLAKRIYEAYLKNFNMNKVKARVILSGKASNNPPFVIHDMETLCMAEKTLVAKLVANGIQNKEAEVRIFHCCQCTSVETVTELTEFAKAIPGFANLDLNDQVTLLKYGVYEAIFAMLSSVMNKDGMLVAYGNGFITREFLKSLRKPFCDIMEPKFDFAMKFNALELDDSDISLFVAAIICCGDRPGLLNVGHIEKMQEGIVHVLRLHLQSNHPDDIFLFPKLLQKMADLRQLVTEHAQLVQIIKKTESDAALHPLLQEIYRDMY
# Retinoic acid receptor alpha (Homo sapiens), sequence (P10276 whole entry, looked up): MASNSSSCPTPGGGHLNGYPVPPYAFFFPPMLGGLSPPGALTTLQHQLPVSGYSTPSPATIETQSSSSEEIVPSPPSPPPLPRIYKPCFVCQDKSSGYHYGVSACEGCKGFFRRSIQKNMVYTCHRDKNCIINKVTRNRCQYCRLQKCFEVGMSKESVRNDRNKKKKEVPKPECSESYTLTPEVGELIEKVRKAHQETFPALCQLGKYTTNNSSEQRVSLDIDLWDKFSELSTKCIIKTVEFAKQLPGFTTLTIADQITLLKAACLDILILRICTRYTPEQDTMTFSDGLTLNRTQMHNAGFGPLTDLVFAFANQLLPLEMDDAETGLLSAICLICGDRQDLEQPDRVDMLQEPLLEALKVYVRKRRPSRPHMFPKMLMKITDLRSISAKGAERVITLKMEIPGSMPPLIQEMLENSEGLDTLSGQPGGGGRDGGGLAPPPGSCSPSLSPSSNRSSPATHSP
# human Peroxisome Proliferator-activated Receptor delta (PPARd), PPARD (gene 5467), sequence (Q03181 whole entry, looked up, the tested form may be a part): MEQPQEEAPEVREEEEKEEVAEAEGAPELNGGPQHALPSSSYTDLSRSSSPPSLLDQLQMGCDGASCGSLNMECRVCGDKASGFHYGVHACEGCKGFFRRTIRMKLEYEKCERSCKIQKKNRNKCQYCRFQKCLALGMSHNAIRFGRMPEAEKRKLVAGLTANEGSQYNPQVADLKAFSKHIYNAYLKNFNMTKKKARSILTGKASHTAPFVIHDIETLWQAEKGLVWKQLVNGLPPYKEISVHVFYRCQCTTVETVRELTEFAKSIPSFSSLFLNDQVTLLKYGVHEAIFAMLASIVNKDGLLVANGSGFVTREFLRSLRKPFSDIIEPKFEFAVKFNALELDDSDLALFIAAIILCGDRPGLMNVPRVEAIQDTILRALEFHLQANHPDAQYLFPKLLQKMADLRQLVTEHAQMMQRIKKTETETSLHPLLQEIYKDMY
# human Vitamin D Receptor (VDR), VDR (gene 7421), sequence (P11473 whole entry, looked up, the tested form may be a part): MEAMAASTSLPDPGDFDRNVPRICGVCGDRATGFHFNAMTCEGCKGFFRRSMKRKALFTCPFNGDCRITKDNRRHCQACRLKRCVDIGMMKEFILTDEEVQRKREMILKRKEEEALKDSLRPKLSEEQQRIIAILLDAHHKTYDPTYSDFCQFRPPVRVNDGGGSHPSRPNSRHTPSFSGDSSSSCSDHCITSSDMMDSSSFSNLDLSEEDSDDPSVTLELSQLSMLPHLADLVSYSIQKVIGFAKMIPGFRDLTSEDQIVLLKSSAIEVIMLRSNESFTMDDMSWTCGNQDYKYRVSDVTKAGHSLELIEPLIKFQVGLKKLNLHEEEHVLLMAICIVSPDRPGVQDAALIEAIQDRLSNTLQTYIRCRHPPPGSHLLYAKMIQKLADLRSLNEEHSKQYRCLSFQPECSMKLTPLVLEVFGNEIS
# Estrogen-related receptor gamma (Homo sapiens), sequence (P62508 whole entry, looked up, the tested form may be a part): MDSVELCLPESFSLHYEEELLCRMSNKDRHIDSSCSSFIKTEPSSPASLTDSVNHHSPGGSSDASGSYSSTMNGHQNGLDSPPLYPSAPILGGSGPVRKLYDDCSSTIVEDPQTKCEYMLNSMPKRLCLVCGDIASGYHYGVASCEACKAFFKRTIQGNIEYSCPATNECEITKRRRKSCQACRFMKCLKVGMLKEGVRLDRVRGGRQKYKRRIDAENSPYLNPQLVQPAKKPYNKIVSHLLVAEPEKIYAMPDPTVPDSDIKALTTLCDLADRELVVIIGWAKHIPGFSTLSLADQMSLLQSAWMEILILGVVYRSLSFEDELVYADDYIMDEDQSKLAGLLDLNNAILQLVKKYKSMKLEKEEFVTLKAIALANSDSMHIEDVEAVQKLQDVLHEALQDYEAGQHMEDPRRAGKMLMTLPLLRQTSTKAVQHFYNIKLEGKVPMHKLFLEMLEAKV
# Nuclear receptor subfamily 1 group I member 3 (Homo sapiens), sequence (Q14994 whole entry, looked up, the tested form may be a part): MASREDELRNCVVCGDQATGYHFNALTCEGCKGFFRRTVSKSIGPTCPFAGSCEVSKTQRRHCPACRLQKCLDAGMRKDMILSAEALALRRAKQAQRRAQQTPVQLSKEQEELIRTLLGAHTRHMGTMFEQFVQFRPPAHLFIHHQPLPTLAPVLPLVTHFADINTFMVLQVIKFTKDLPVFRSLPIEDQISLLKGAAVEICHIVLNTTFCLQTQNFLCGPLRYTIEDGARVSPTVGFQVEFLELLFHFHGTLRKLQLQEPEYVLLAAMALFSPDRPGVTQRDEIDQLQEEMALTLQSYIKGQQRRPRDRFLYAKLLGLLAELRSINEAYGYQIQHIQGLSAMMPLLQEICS
structure (smiles),measurement,setting,value
Oc1ccc(Oc2ccccc2)cc1,outcome,[1],inactive
same,AC50,[2],48 µM (active)
same,outcome,[3],inactive
same,outcome,[4],inactive
same,outcome,[5],inactive
same,outcome,[6],inactive
same,outcome,[7],inactive
same,outcome,[8],inactive
CCCCn1cc[n+](C)c1,outcome,[3],inactive
same,outcome,[9],inactive
O=C1NC(=O)[C@@H]2CC=CC[C@H]12,outcome,[1],inactive
same,outcome,[10],inactive
same,outcome,[11],inactive
same,outcome,[9],inactive
same,outcome,[4],inactive
same,outcome,[5],inactive
same,outcome,[6],inactive
same,outcome,[7],inactive
same,outcome,[8],inactive
O=C(O)Cc1c[nH]c2ccccc12,outcome,[12],inactive
same,outcome,[13],inactive
same,outcome,[14],inactive
same,outcome,[15],inactive
same,outcome,[16],inactive
same,outcome,[11],inactive
same,outcome,[3],inactive
same,outcome,[9],inactive
same,outcome,[5],inactive
same,outcome,[8],inactive
same,outcome,[17],inactive
same,outcome,[18],inactive
c1ccc(CNc2ncnc3nc[nH]c23)cc1,outcome,[1],inactive
same,outcome,[13],inactive
same,outcome,[15],inactive
same,outcome,[11],inactive
same,outcome,[3],inactive
same,outcome,[9],inactive
same,outcome,[4],inactive
same,outcome,[5],inactive
same,outcome,[17],inactive
same,outcome,[18],inactive
